Inconclusive results are not listed. A call without a number means that no potency is given here. Activity calls are given as the source filed them. Calls come from the whole dose curve; as a rule, active = well fitted inhibition curve with a large enough effect; inconclusive = small, poorly fitted or top-dose-only effect; inactive = flat fitted curve, though single readings scatter.
Potency is the fitted concentration of half-maximal effect.

The test is described as follows: BET inhibitor-based combinations targeting novel dependencies in MECOM-rearranged (r) AML: AML-194 cell line (AID 2202237; note: nearly all actives have a fitted effect of over 40% in size). The settings on record: AML-194 (MECOM-r AML) viability, CellTiter-Glo, 48 h; series mostly up to 46 µM. The essentials:
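AML cell lines seeded at 500 cells/well, treated with 11-point dose curves for 48 h. Viability by CellTiter-Glo luminescence, normalised to DMSO and empty wells; activity expressed as AUC and per-cell-line Z-transformed AUC.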
On to `Cn1c(COP(=O)(NCCBr)NCCBr)cnc1[N+](=O)[O-]`, for which the Potency result is “inactive”. Turning to `C[C@@H]1CC[C@@]2(OC1)O[C@H]1C[C@H]3[C@@H]4CC=C5C[C@@H](O[C@@H]6O[C@H](CO)[C@@H](O[C@@H]7O[C@@H](C)[C@H](O)[C@@H](O)[C@H]7O)[C@H](O)[C@H]6O[C@@H]6O[C@@H](C)[C@H](O)[C@@H](O)[C@H]6O)CC[C@]5(C)[C@H]4CC[C@]3(C)[C@H]1[C@@H]2C`, the Potency was 8.33 µM (active). In the case of `CC(C)(O)/C=C\C(=O)[C@](C)(O)[C@H]1[C@H](O)C[C@]2(C)[C@@H]3CC=C4[C@@H](C=C(O)C(=O)C4(C)C)[C@]3(C)C(=O)C[C@@]12C`, the Potency is 0.417 µM (active). The result for `COc1cc2c(cc1F)C(c1ccccc1Cl)=Nc1c(n[nH]c1C)N2` reads 2.35 µM (active); that for `CCOP(=O)(OCC)C(C)NC(=O)N(CCCl)N=O` (configuration not stated), “inactive”.

Take `Cc1c(N)nc([C@H](CC(N)=O)NC[C@@H](N)C(N)=O)nc1C(=O)N[C@H](C(=O)N[C@@H](C)[C@H](O)[C@@H](C)C(=O)N[C@@H](C(=O)NCCc1nc(-c2nc(C(=O)NCCC[S+](C)C)cs2)cs1)[C@@H](C)O)C(O[C@H]1O[C@H](CO)[C@H](O)[C@@H](O)[C@H]1O[C@H]1O[C@H](CO)[C@@H](O)[C@H](OC(N)=O)[C@@H]1O)c1cnc[nH]1` (some centres not stated): the Potency result is “inactive”. Under `CC(C)[C@]12O[C@H]1[C@@H]1O[C@@]13[C@@]1(C)CCC4=C(COC4=O)[C@@H]1C[C@@H]1O[C@@]13C2=O` stands 0.332 µM (active); under `COc1cc(C(=O)N2CC[C@@H](O)[C@@H](N)C2)cc2nc(-c3cc4ccccc4n3CC3CC3)n(C)c12`, “inactive”.

On to `CN(C)NC(=O)CCC(=O)O`, for which the Potency entry was “inactive”. For the compound `C/C=C(\C)C(=O)N[C@@H](c1ccccc1)[C@@H](O)C(=O)O[C@H]1C[C@@]2(O)[C@@H](OC(=O)c3ccccc3)[C@@H]3[C@]4(OC(C)=O)CO[C@@H]4C[C@H](O)[C@@]3(C)C(=O)[C@H](OC(C)=O)C(=C1C)C2(C)C`, the Potency was 0.0742 µM (active). Take `Cc1[nH]ncc1-c1cc2nc([C@@H]3CC4CCN3CC4)[nH]c(=O)c2s1`: the Potency was 9.34 µM (active). For the compound `COC12C(COC(N)=O)C3=C(C(=O)C(C)=C(N)C3=O)N1CC1C2N1C` (configuration not stated), the Potency entry was “inactive”. Under `C[C@]12CC[C@H]3[C@@H](CC[C@@]45O[C@@H]4C(O)=C(C#N)C[C@]35C)[C@@H]1CC[C@@H]2O` stands “inactive”; under `COc1cc([C@@H]2c3cc4c(cc3[C@@H](O)C3COC(=O)C32)OCO4)cc(OC)c1O` (some centres not stated), 0.332 µM (active). The result for `Clc1ccccc1C(c1ccccc1)(c1ccccc1)n1cccn1` reads “inactive”; that for `COc1cc2cc(c1Cl)N(C)C(=O)C[C@H](OC(=O)C(C)C)[C@]1(C)O[C@@H]1[C@H](C)[C@@H]1C[C@@](O)(NC(=O)O1)[C@H](OC)/C=C/C=C(\C)C2`, “inactive”; that for `C[C@H]1[C@H](O)[C@@H](C)/C=C/C=C/CC/C=C/C=C/C=C/C=C/[C@H](O[C@@H]2O[C@H](C)[C@@H](O)[C@H](N)[C@@H]2O)C[C@@H]2O[C@](O)(C[C@@H](O)[C@H](O)CC[C@@H](O)C[C@@H](O)C[C@@H](O)CC(=O)O[C@H]1C)C[C@H](O)[C@H]2C(=O)O`, “inactive”. Under `C[C@@H]1O[C@@H](O[C@@H]2C=C3CC[C@@H]4[C@H](CC[C@]5(C)[C@@H](c6ccc(=O)oc6)CC[C@]45O)[C@@]3(C)CC2)[C@H](O)[C@H](O)[C@H]1O` stands 0.0148 µM (active); under `c1ccc2c(CN3CCNCC3)cccc2c1`, “inactive”. For `CC(C)(NC(=O)O[C@@H]1CN2CCC1CC2)c1csc(-c2ccc(F)cc2)n1`, the Potency result was “inactive”. Turning to `N[C@@H]1C[C@H]1c1ccccc1`, the Potency result is “inactive”. With `CCCCCCC(C)(C)c1cc(O)c2c(c1)OC(C)(C)C1CC=C(CO)C[C@H]21` (some centres not stated), the Potency is 23.5 µM (active). The result for `C[C@]12COC(=O)C[C@@H]1CC[C@@H]1[C@@H]2CC[C@@]2(C)[C@H]1CC[C@]2(C)O` reads “inactive”; that for `CC(C)CC(N(C)C)C1(c2ccc(Cl)cc2)CCC1` (configuration not stated), “inactive”.

As to `O=c1cccc2n1CC1CNC[C@H]2C1`, the Potency entry was “inactive”. As to `Cn1c(CCCCCCC(=O)NO)nc2cc(N(CCCl)CCCl)ccc21`, the Potency was 2.95 µM (active). Under `CC1(C)C(=O)N(c2ccc(C#N)c(C(F)(F)F)c2)C(=S)N1Cc1ccc(-c2cn[nH]n2)cc1` stands 20.9 µM (active).

(Values after PubChem BioAssay (NCATS).)
